# The full list was thinned out, with hits kept by preference.
# RE007 growth inh: less growth of the S. pombe RE007 Vpr strain | S. pombe RE007 Vpr strain, BacTiter-Glo ATP luminescence, 24 h | Potency, µM (top dose mostly 92.2 µM), without a hit: at the highest dose activity change, negative = less growth, usual class: inhibitors | actives 0.21% (n = 360,000) | AID 651644; active = well fitted falling curve with a large enough effect; inconclusive = small, poorly fitted or top-dose-only effect; inactive = no such curve, though single readings can be large or run the other way; also: potency is read from the fitted curve at half-maximal effect; % is scaled to controls: 0 for no effect and ±100 for the full control effect; nearly all actives have a fitted effect of over 50% in size
#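 Fission yeast RE007 carrying one integrated HIV-1 vpr copy, seeded at OD 0.01 in PMG+AL medium with 23 nL pinned compound. Grown 24 h at 30 degrees; viability read by BacTiter-Glo luminescence after 5 min.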
# TbPYK inhibitor: inhibitors of Trypanosoma brucei pyruvate kinase | Potency, µM (titrated, usually from 76.8 µM), for the others: at the top dose activity, negative = inhibition, hits mostly inhibitors | actives 0.12% (n = 410,000) | TbPYK enzyme, Kinase-Glo Plus ATP luminescence, 45 min; also: potency is read from the fitted curve at half-maximal effect; % is scaled to controls: 0 for no effect and ±100 for the full control effect; nearly all actives have a fitted effect of over 50% in size
#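 Quantitative HTS: titrated library compounds versus trypanosomal pyruvate kinase in TEA buffer (pH 7.2) containing KCl, MgCl2, BSA and Tween-20. Reactions were initiated with ADP, 130 uM final. Kinase-Glo Plus luminescence was read after 45 min at RT.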
# LmPK inh: LmPK (Leishmania mexicana) enzyme inhibition. Q27686. purified LmPK, Kinase-Glo ATP luminescence, 1 h. Potency, µM (titrated, usually from 57.5 µM), inactives show at the top dose activity change, negative = inhibition, most hits filed as inhibitors. actives 0.37% (n = 290,000); also: potency is read from the fitted curve at half-maximal effect; % is scaled to controls: 0 for no effect and ±100 for the full control effect
# Target sequence (Q27686 whole entry, looked up): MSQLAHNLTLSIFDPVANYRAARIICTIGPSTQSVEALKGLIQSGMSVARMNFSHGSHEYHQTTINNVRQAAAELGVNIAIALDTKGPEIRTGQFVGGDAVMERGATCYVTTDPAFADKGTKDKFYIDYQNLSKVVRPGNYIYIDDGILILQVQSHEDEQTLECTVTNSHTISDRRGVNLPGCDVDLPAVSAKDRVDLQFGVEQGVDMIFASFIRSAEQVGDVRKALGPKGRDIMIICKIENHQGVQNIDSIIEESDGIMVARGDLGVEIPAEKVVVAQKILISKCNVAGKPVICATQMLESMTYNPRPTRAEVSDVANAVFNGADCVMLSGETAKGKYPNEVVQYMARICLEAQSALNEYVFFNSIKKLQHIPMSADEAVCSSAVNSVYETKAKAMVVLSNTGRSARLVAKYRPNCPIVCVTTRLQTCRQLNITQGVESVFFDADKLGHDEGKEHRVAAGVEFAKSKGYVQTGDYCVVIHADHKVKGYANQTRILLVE
#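 Kinase-Glo luminescence read after 1 h RT reaction of 0.1 nM LmPK with 0.5 mM PEP and 0.1 mM ADP. Activity scaled between uninhibited and enzyme-free controls.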
# FBPA Giardia inh: inhibitors of Giardia lamblia fructose-1,6-bisphosphate aldolase. actives 0.71% (n = 290,000). purified Giardia FBPA. A8B2U2. Potency, µM (top dose mostly 59.6 µM), inactives show at the top dose activity, negative = inhibition, hits mostly inhibitors; also: potency is read from the fitted curve at half-maximal effect; % is scaled to controls: 0 for no effect and ±100 for the full control effect; nearly all actives have a fitted effect of over 55% in size
#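 40 nM FBPA preincubated 10 min at RT with compound (up to 57.5 uM final), then substrate plus GAPDH/TPI/NAD/arsenate coupling and diaphorase/resazurin added. Fluorescence read after 20 min at RT, 525/598 nm.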
# Cycloheximide cs: counter-screen hit for Shiga toxin inhibitors, cycloheximide | actives 12% (n = 300,000) | cell reporter, cycloheximide protein synthesis inhibition counterscreen | max response, % | AID 2314; in the data active = max response mostly above about 13%, no sharp cut-off; inactive = mostly below about 14%; also: read at 38.3 µM for the half of the compounds with a filed dose; 0% is about no effect
# Shiga inhibitor: Shiga toxin inhibition. Vero cells, Shiga toxin protein synthesis inhibition reporter. inhibition, % at 38.7 µM. actives 9.2% (n = 290,000). AID 2315; in the data active = inhibition mostly above about 28%, no sharp cut-off; inactive = mostly below about 43%; also: 0% is about no effect
# * = called active by the depositor; ? = inconclusive; nt = no result given; + = active, no number; [ ] = dose if it differs, or a comment. Unless noted, calls follow the shape of the dose curve; as a rule, active = well fitted curve in the direction sought with a large enough effect; inconclusive = small, poorly fitted or top-dose-only effect, or another doubt; inactive = no such curve, though single readings can be large; an effect the other way counts as inactive or inconclusive.
SMILES,RE007 growth inh,TbPYK inhibitor,LmPK inh,FBPA Giardia inh,Cycloheximide cs,Shiga inhibitor
O=C(NCC1(N2CCCCC2)CCCCC1)c1cccc(S(=O)(=O)Nc2ccc(F)cc2)c1,-16%,-24%,nt,nt,nt,nt
CC(NC(=O)Nc1ccc2c(c1)OCO2)C1CCCO1 (configuration not stated),-6%,1%,-3%,-8%,44*,72*
COC(=O)CSc1cnc2ccccc2n1,0%,4%,-4%,-1%,-5,-5
Cn1cccc1C(=O)N1CCC2(CC1)CN(C(=O)Nc1cccc(C#N)c1)C2,nt,0%,nt,8%,nt,nt
CN(CC(=O)Nc1cccc(C(F)(F)F)c1)C1=NS(=O)(=O)c2ccccc21,-12%,1%,nt,nt,nt,nt
C=CCn1c(=N)c(C(=O)NCCCOC)cc2c(=O)n3cccc(C)c3nc21,0%,2%,7%,-14%,-4,-3
Cc1ccc(NC(=S)N(CCC(C)C)C(C)c2ccncc2)c(Cl)c1 (configuration not stated),-16%,-1%,2%,1%,23*,35
CCN(CC)C(=O)CSc1nc(-c2ccccc2)cc(-c2ccc(OC)cc2)c1C#N,nt,2%,nt,nt,nt,nt
CN1CCN(C(=O)/C=C\c2ccc(Cl)cc2)CC1,-8%,-11%,3%,1%,-1,2
CN(CC(=O)Nc1ccc(Cl)cc1)C(=O)CCC1CCCC1,-14%,1%,-6%,-14%,-4,-9
Nc1nc(-c2cccs2)c(CC(=O)O)s1,3%,-14%,0%,-7%,6,-8
Clc1c(-c2nnc3n2CCCCC3)sc2ccccc12,-22%,-7%,-6%,4%,3,-8
CC(=O)Nc1nnc(-c2ccc3c(c2)CCCC3)o1,-13%,1%,-6%,-9%,46*,65*
CC(C)c1ccc(NC(=O)CSc2nc3ccccc3nc2N2CCCC2)cc1,-4%,-2%,-3%,-2%,11,16*
Nc1c(C(=O)NC2CCCC2)c2nc3ccccc3nc2n1N,1%,0%,-4%,-1%,71*,43*
c1ccc(-c2nc3ccccc3[nH]2)nc1,-6%,-11%,?,2%,72*,117*
Cc1ccc(C(=O)NNC(=O)c2n[nH]c(=O)c3ccccc23)cc1C,3%,-6%,nt,nt,nt,nt
CCOC(=O)N1CCN(C2CC(=O)N(c3ccccc3)C2=O)CC1 (configuration not stated),-15%,3%,-5%,3%,-6,4
O=S(=O)(Nc1ccc2nc(-c3ccc(F)cc3)oc2c1)c1ccccc1,nt,-1%,nt,nt,nt,nt
C=CCOC(=O)C(C(C)=O)C(NC(=O)OC)c1ccco1 (configuration not stated),nt,nt,nt,0%[12.9 µM],nt,nt
CC1(C)CC(=O)C2=C(C1)OC1=C(C(=O)CC(C)(C)C1)C2c1ccc(O)cc1O,?,40µM*,4%,-11%,-10,-15
O=C1CCN(CCc2ccccc2)CCN1CCSc1ccccc1,-11%,0%,-6%,-12%,23*,27
CC(C)C(NC(=O)c1c(F)cccc1F)C(=O)OCN1C(=O)c2ccccc2C1=O (configuration not stated),-23%,1%,nt,nt,nt,nt
c1ccc2nc3ccccc3nc2c1,-25%,1%,-3%,0%,7,44
CCCC(=O)Nc1ccc(-c2nc3cc(C)c(C)cc3o2)c(O)c1,3%,2%,2%,6%,32*,52
SMILES,RE007 growth inh,TbPYK inhibitor,LmPK inh,FBPA Giardia inh,Cycloheximide cs,Shiga inhibitor
COc1ccc2oc3c(ccc[n+]3C)c(=O)c2c1,-1%,?,nt,nt,nt,nt
Cc1c(NCc2nc3ccccc3[nH]2)c(=O)n(-c2ccccc2)n1C,-3%,4%,0%,-2%,29*,57
COc1ccc(OCc2cc(-c3ccc(Cl)cc3)no2)cc1,11%,2%,-2%,3%,9,35
O=C(Nc1ccc2c(c1)CCC2)Nc1ccccc1Cl,-10%,-9%,-8%,-8%,57*,155*
Cc1cc(NC(=O)c2ccc(OCC3CCCO3)cc2)ccc1Br (configuration not stated),15%,0%,nt,nt,nt,nt
CC(C)Cc1cc(C(=O)Nc2ccc3c(c2)OCO3)no1,-1%,1%,-1%,0%,36*,72*
CN(c1ccccc1)S(=O)(=O)c1cccc(C(=O)Nc2ccc3c(c2)CCC3)c1,2%,-5%,2%,-5%,21*,82*
Nc1ccc(C(=O)N/N=C/c2cccc(Oc3ccccc3)c2)cc1,6%,-10%,0%,-3%,30*,33
O=C(Nc1cccnc1)c1ccc2ccccc2c1O,?,0%,-8%,-30%,33*,39*
COc1cccc(-c2cc(C(=O)Nc3ccc4c(c3)OCCO4)c3ccccc3n2)c1,nt,nt,1%,?,22*,21
O=C(CSc1nnc(-c2ccc(F)cc2)o1)Nc1ccc(S(=O)(=O)N2CCCC2)cc1,13%,3%,2%,2%,20*,42
C#CCO[C@@H]1C[C@H](n2cnc3c(NC(=O)c4ccccc4)ncnc32)O[C@@H]1CO,7%,-2%,-6%,0%,21*,39
O=C(Nc1ccc(F)c(Cl)c1)c1cncs1,15%,-16%,9%,-1%,4,-2
CCOC(=O)CC1COCCN1C(=O)CCc1nnc(-c2ccsc2)o1 (configuration not stated),-2%,0%,-1%,0%,33*,34
COc1cc(NC(=O)c2c(OC)cccc2OC)ccc1NC(=O)c1cc2ccccc2o1,-6%,-1%,-2%,4%,22*,nt
O=C(Nc1ccc2oc(=O)ccc2c1)c1ccc2ccccc2c1,-18%,-4%,-9%,-11%,11,25
COc1ccc(OC)c(-c2cc(C(=O)Nc3ccc(F)cc3F)no2)c1,-4%,3%,11%,1%,1,16
COc1cc(OC)c(Nc2nc3ccccc3nc2-n2nc(C)cc2C)cc1Cl,nt,-2%,nt,nt,nt,nt
Cc1ccc(NC(=O)CCOc2ccccc2C)cc1F,1%,0%,1%,-4%,30*,38
Cc1cc(C(=O)NNC(=S)NC2CCCCC2)cs1,3%,-13%,-8%,nt,17*,34
CS(=O)(=O)c1ccc(N)c(SSc2cc(S(C)(=O)=O)ccc2N)c1,7%,3.5µM*,nt,nt,nt,nt
Cn1cc(C(=O)N2CCc3ccccc32)cn1,-3%,-11%,-11%,0%,22*,49*
COc1cc(/C=C2/C(=N)N3N=C(CC(=O)N4CCOCC4)SC3=NC2=O)ccc1OCc1ccccc1F,-2%,1%,2%,nt,26*,43
Cc1cc(O)ccc1Nc1nc(-c2sc(N)nc2C)cs1,-9%,-10%,-1%,-6%,-2,7
CCOC(CNc1ncnc2sc(-c3ccccc3)cc12)OCC,-5%,4%,4%,5%,12*,25
CCOC(=O)c1ccc(OCC2c3cc(OC)c(OC)cc3CCN2C(=O)Cc2ccc(F)cc2)cc1 (configuration not stated),nt,-10%,nt,nt,nt,nt

# Screens: PubChem BioAssay, National Center for Advancing Translational Sciences (NCATS)
